Assay results taken from PubChem BioAssay (Tox21).
Several values for one entry are separate records, joined by “and”; a condition that tells them apart may be missing. Identical values can stand only once. Results filed as inconclusive are left out. Entries that show only a call come without a potency. Some structures have more than one record in an assay (separate samples or runs), and their calls can disagree. Activity calls are given as the source filed them. Unless noted, calls follow the shape of the dose curve; as a rule, active = well fitted curve in the direction sought with a large enough effect in the repeat runs; inconclusive = weak or mixed curves; inactive = no such curve, though single readings can be large; an effect the other way counts as inactive or inconclusive.

Legend:
[1] = qHTS assay to identify small molecule antagonists of the estrogen related receptor (ERR) signaling pathway from Tox21 library - cell viability counter screen (AID 1224834); also: nearly all actives have a fitted effect of over 30% in size; also: potency is read from the fitted curve at half-maximal effect
How it was run: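 CellTiter-Fluor fluorescence, read after 30 min at 37 C, measures viability of ERR cells. Cells plated at 2,000/well and incubated 6 h before pin-tool compound addition, then exposed 17.5 hours at 37 C.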

[2] = molecular target: Luciferin 4-monooxygenase (Photinus pyralis) (UniProt P08659); test: qHTS assay to identify small molecule inhibitors of firefly luciferase (AID 1224835); also: nearly all actives have a fitted effect of over 25% in size; also: potency is read from the fitted curve at half-maximal effect
Chain of Luciferin 4-monooxygenase (Photinus pyralis) (P08659 whole entry, looked up): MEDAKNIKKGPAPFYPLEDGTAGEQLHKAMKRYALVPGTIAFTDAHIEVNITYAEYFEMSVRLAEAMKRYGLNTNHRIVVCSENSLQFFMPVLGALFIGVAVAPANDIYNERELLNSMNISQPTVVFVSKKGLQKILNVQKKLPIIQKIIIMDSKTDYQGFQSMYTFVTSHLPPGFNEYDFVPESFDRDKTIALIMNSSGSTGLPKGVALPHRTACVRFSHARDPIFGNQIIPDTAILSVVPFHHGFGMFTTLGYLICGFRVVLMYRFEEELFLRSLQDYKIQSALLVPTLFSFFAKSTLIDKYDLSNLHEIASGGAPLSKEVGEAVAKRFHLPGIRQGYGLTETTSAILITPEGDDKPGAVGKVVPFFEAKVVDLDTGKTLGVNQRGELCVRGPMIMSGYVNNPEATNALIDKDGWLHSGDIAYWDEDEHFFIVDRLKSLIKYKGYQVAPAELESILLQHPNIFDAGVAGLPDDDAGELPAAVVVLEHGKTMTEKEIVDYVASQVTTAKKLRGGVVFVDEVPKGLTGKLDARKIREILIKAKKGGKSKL
How it was run: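 Inhibition of purified Photinus luciferase is measured by luminescence. Substrate levels (D-luciferin, ATP) sit at their KM values. Each compound is tested in a concentration series.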

[3] = qHTS assay to identify small molecule antagonists of the constitutive androstane receptor (CAR) signaling pathway - cell viability counter screen (AID 1224837); also: nearly all actives have a fitted effect of over 45% in size
How it was run: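 Cytotoxicity counter-screen: CellTiter-Fluor fluorescence after 23 h compound exposure (15-point qHTS) in double-stable HepG2-CYP2B6-hCAR cells, with 50 nM CITCO added.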

[4] = molecular target: Nuclear receptor subfamily 1 group I member 3 (Homo sapiens) (UniProt Q14994); test: qHTS assay to identify small molecule agonists of the constitutive androstane receptor (CAR) signaling pathway (AID 1224839); also: nearly all actives have a fitted effect of over 15% in size; also: potency is read from the fitted curve at half-maximal effect;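 as to activation: HepG2 cells stably carrying human CAR and a CYP2B6 luciferase reporter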
Chain of Nuclear receptor subfamily 1 group I member 3 (Homo sapiens) (Q14994 whole entry, looked up): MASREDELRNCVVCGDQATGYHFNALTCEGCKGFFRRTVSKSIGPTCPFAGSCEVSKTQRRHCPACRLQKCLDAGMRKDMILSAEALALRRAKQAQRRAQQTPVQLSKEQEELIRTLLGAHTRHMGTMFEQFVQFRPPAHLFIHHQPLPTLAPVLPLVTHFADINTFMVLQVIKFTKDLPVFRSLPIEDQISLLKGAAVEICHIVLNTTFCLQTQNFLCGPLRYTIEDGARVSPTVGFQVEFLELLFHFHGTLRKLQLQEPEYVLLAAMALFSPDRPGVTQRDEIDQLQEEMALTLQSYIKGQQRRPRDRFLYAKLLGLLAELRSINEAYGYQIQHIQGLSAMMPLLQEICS
How it was run: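 HepG2 cells stably expressing hCAR and a CYP2B6-2.2kb luciferase reporter were treated with compounds at 15 concentrations plus 0.75 uM PK11195 (final) for 24 h at 37 C; luminescence was read after ONE-Glo addition.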

[5] = qHTS assay to identify small molecule antagonists of the estrogen related receptor signaling pathway with the pleiotropic PPARgamma coactivator (PGC) from Tox21 10K library - cell viability counter screen (AID 1224840; active = well fitted cell-killing curve with a large enough effect in the repeat runs, not every such curve was filed as active; also: nearly all actives have a fitted effect of over 40% in size)
How it was run: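 Counter-screen for cytotoxicity: after 17.5 h compound exposure at 37 C, CellTiter-Fluor reagent added to PGC/ERR cells for 30 min and fluorescence read. Cells were seeded at 2,000 per well 6 h before dosing.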

[6] = qHTS assay to identify small molecule antagonists of the estrogen related receptor signaling pathway with the pleiotropic PPARgamma coactivator (PGC) from Tox21 10K library (AID 1224841; call rule not given here; also: actives are mostly falling curves and most rising ones were filed inactive; nearly all actives have a fitted effect of over 50% in size; also: potency is read from the fitted curve at half-maximal effect)
How it was run: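 Luminescence (One-Glo, 30 min at room temperature) after 18 h compound treatment at 37 C of PGC/ERR reporter cells plated at 2,000 cells/well and settled 6 h beforehand.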

[7] = qHTS assay to identify small molecule agonists of the estrogen related receptor signaling pathway with the pleiotropic PPARgamma coactivator (PGC) from Tox21 10K library (AID 1224842); also: nearly all actives have a fitted effect of over 15% in size; also: potency is read from the fitted curve at half-maximal effect
How it was run: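 Luminescence from One-Glo (30 min, room temperature) measured after PGC/ERR cells had 18 h at 37 C with pinned compound (23 nL in DMSO). Cells had been seeded at 2,000 per well and pre-incubated 6 h.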

[8] = molecular target: Thyrotropin receptor (Homo sapiens) (UniProt P16473); test: qHTS assay to identify small molecule agonists of the thyroid stimulating hormone receptor (TSHR) signaling pathway (AID 1224843; calls by dose curve; also: nearly all actives have a fitted effect of over 45% in size)
Chain of Thyrotropin receptor (Homo sapiens) (P16473 whole entry, looked up): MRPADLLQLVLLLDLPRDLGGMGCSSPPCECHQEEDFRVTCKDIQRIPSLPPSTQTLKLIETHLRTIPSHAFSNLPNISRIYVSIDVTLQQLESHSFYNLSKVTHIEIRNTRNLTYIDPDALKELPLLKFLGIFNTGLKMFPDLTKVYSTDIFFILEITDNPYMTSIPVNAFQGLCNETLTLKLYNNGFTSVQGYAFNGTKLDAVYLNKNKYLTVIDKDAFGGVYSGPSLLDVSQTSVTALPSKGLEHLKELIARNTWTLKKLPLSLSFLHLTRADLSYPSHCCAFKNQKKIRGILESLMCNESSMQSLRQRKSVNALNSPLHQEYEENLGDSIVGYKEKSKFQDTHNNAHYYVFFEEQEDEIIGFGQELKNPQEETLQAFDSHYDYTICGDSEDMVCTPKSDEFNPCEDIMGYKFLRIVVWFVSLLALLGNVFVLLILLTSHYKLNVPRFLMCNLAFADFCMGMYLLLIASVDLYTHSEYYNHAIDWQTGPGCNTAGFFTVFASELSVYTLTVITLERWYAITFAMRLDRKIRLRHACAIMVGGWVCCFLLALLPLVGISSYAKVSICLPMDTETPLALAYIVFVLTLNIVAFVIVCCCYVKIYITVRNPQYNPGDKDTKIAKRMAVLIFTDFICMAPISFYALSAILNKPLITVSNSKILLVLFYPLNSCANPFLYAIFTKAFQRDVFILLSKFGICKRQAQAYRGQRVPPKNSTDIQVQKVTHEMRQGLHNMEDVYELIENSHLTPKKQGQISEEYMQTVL
How it was run: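 Agonist activity read as cAMP rise via d2/cryptate HTRF competition, 1 h room-temperature detection, in HEK293 cells expressing TSHR. Fifteen-point titrations, each run in triplicate, with a 30 min room-temperature incubation beforehand.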

[9] = qHTS assay to identify small molecule agonists of the hypoxia (HIF-1) signaling pathway - cell viability counter screen (AID 1224844; calls by dose curve; also: nearly all actives have a fitted effect of over 50% in size; also: potency is read from the fitted curve at half-maximal effect)
How it was run: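 Cytotoxicity measured by CellTiter-Glo ATP luminescence in the wells also read for beta-lactamase signal. Cells were HRE-bla ME-180 (2,000/well, 0.5% dialyzed FBS), exposed to compounds for 17 h at 37C.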

[10] = qHTS assay to identify small molecule agonists of H2AX (AID 1224845; active = well fitted activation curve with a large enough effect in the signal ratio in the repeat runs, not every such curve was filed as active; the % refers to the signal ratio)
How it was run: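 Phospho-H2AX Ser139 measured by HTRF (ex 320 nm; em 665 and 620 nm) after 24 hr antibody incubation. Compounds, 15 concentrations, 0.76% DMSO, were applied to CHO-K1 cells for 3hr at 37C before lysis.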

[11] = qHTS assay to identify small molecule agonists of the hypoxia (HIF-1) signaling pathway (AID 1224846; active = well fitted activation curve with a large enough effect in the signal ratio in the repeat runs, not every such curve was filed as active; the % refers to the signal ratio)
How it was run: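 Compounds added to ME-180 cells carrying hypoxia-response-element beta-lactamase reporter (0.5% dialyzed FBS, 5 h preplating), 17 h at 37C; agonist activity detected by CCF4-AM B/G FRET read-out.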

[12] = qHTS assay to identify small molecule agonists of H2AX - cell viability counter screen (AID 1224847; calls by dose curve; also: nearly all actives have a fitted effect of over 30% in size; also: potency is read from the fitted curve at half-maximal effect)
How it was run: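 Wild-type CHO-K1 cells (10% FBS medium) were plated overnight at 37C, exposed to compounds at 15 concentrations for 3 hr at 37C (0.76% DMSO final), and viability was read as CellTiter-Glo luminescence after 30 min at room temperature.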

[13] = qHTS assay to identify small molecule antagonists of the estrogen related receptor (ERR) signaling pathway from Tox21 library (AID 1224848); also: nearly all actives have a fitted effect of over 50% in size; also: potency is read from the fitted curve at half-maximal effect
How it was run: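 Luciferase luminescence (ONE-Glo, 30 min room temperature) was the read-out. Cells of the NTP-supplied ERR line, 2,000 per well, were given 6 h at 37 C before compound addition in DMSO and 18 h exposure at 37 C.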

[14] = qHTS assay to identify small molecule agonists of the estrogen related receptor (ERR) signaling pathway from Tox21 library (AID 1224849; calls by dose curve; also: nearly all actives have a fitted effect of over 15% in size); conditions: ERR reporter cell line, ONE-Glo luciferase, 18 h
How it was run: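 Luminescent agonist read-out (One-Glo, 30-minute room-temperature incubation) following 18-hour compound treatment at 37 C of the ERR cell line, which had been plated 6 hours before dosing.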

[15] = qHTS RealTime-Glo MT Cell Viability Assay in HepG2 cells - 24 hour (AID 1224867); also: nearly all actives have a fitted effect of over 50% in size
How it was run: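 Luminescence read-out: viable HepG2 cells reduce a prosubstrate to a NanoLuc substrate, giving a signal proportional to live cell number. Reads taken at 0, 8, 16, 24, 32 and 40 h of compound exposure at 37 C.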

[16] = qHTS RealTime-Glo MT Cell Viability Assay in HEK293 cells - 32 hour (AID 1224868); also: nearly all actives have a fitted effect of over 50% in size; also: potency is read from the fitted curve at half-maximal effect
How it was run: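 Nonlytic real-time viability readout: viable cells convert prosubstrate to NanoLuc substrate, giving luminescence proportional to live cell number. HEK293, 600 cells/well, compound added after 5 h, continuous culture at 37 C.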

[17] = A CellTox Green Cytotoxicity Assay to monitor cytotoxicity in HEK293 cells - 0 hour (AID 1224869); also: nearly all actives have a fitted effect of over 50% in size
How it was run: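 Fluorescence from a DNA-binding dye excluded by viable cells was measured repeatedly in the same HEK293 wells (600 cells/well) during continuous compound exposure at 37 C. Each assay gives one read point: 0, 8, 16, 24, 32 or 40 h.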

[18] = molecular target: Nuclear receptor subfamily 1 group I member 3 (Homo sapiens) (UniProt Q14994); test: qHTS assay to identify small molecule antagonists of the constitutive androstane receptor (CAR) signaling pathway (AID 1224838); also: nearly all actives have a fitted effect of over 40% in size
How it was run: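 Antagonism measured as luciferase signal (ONE-Glo, 30 min, room temperature) in CAR-stimulated cells: HepG2-CYP2B6-hCAR double-stable line exposed 24 hr at 37 C to compound in a 15-point series plus 50 nM CITCO.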

[19] = qHTS assay to identify small molecule agonists of the constitutive androstane receptor (CAR) signaling pathway - cell viability counter screen (AID 1224836); also: nearly all actives have a fitted effect of over 45% in size; also: potency is read from the fitted curve at half-maximal effect
How it was run: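 HepG2 cells stably carrying hCAR and a CYP2B6-2.2kb reporter were plated 4 h, then given compounds at 15 concentrations plus PK11195 (final 0.75 uM). After 23 h at 37 C, viability was read by CellTiter-Fluor fluorescence.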

Compound: c1nc[nH]n1
- Potency [1]: inactive
- Potency [2]: inactive
- Potency [3]: inactive
- Potency [4]: inactive
- Potency [5]: inactive
- Potency [6]: inactive
- Potency [7]: inactive
- Potency [8]: inactive
- Potency [9]: inactive
- Potency [10]: inactive
- outcome [11]: inactive
- Potency [12]: inactive
- Potency [13]: inactive
- activity change, positive = activation ([14]; at 92.4 µM (top of the series)): 1.27% (inactive) and 6.15% (inactive)
- Potency [15]: inactive
- Potency [16]: inactive
- Potency [17]: inactive

Compound: c1ccc(P(c2ccccc2)c2ccccc2)cc1
- Potency [1]: inactive
- Potency [2]: inactive
- Potency [3]: inactive
- Potency [5]: inactive
- Potency [8]: inactive
- Potency [10]: inactive
- outcome [11]: inactive
- Potency [12]: inactive
- Potency [15]: inactive
- Potency [16]: inactive
- Potency [17]: inactive

Compound: CCN(CC)N=O
- Potency [1]: inactive
- Potency [2]: inactive
- Potency [3]: inactive
- Potency [5]: inactive
- Potency [6]: inactive
- Potency [7]: inactive
- Potency [8]: inactive
- Potency [9]: inactive
- outcome [11]: inactive
- Potency [12]: inactive
- Potency [13]: inactive
- activity change, positive = activation ([14]; at 92.4 µM (top of the series)): 0.678% (inactive)
- Potency [15]: inactive
- Potency [16]: inactive

Compound: Nc1ccncc1
- Potency [1]: inactive
- Potency [2]: inactive
- Potency [3]: inactive
- Potency [18]: inactive
- Potency [4]: inactive
- Potency [5]: inactive
- Potency [8]: inactive
- Potency [9]: inactive
- Potency [10]: inactive
- Potency [12]: inactive
- Potency [15]: inactive
- Potency [16]: inactive
- Potency [17]: inactive

Compound: NCc1cccnc1
- Potency [1]: inactive
- Potency [19]: inactive
- Potency [3]: inactive
- Potency [18]: inactive
- Potency [4]: inactive
- Potency [5]: inactive
- Potency [6]: inactive
- Potency [7]: inactive
- Potency [8]: inactive
- Potency [9]: inactive
- outcome [11]: inactive
- Potency [12]: inactive
- Potency [13]: inactive
- activity change, positive = activation ([14]; at 42.5 µM (top of the series)): 0.61% (inactive)
- activity change, positive = activation ([14]; at 92.4 µM (top of the series)): 4.26% (inactive)
- Potency [15]: inactive
- Potency [16]: inactive
- Potency [17]: inactive

Compound: CC(C)(c1cc(Cl)c(O)c(Cl)c1)c1cc(Cl)c(O)c(Cl)c1
- Potency [1]: inactive
- Potency [2]: inactive
- Potency [3]: inactive
- Potency [5]: inactive
- Potency [6]: inactive
- Potency [7]: inactive
- Potency [8]: inactive
- Potency [10]: inactive
- Potency [12]: inactive
- Potency [13]: inactive
- activity change, positive = activation ([14]; at 92.4 µM (top of the series)): -0.444% (inactive) and -2.89% (inactive)
- Potency [15]: inactive
- Potency [16]: inactive

Compound: CCCCCCOC(=O)c1ccccc1C(=O)OCCCCCC
- Potency [1]: inactive
- Potency [19]: inactive
- Potency [3]: inactive
- Potency [4]: 27.9 µM (active) and 30.6 µM (active)
- Potency [5]: inactive
- Potency [8]: inactive
- Potency [9]: inactive
- Potency [10]: inactive
- outcome [11]: inactive
- Potency [12]: inactive
- Potency [15]: inactive
- Potency [16]: inactive

Compound: O=C(Nc1ccc(Br)cc1)c1cc(Br)cc(Br)c1O
- Potency [1]: inactive and 19.3 µM (active) and 10.6 µM (active)
- Potency [2]: 3.98 µM (active) and 5.03 µM (active) and 6.92 µM (active)
- Potency [19]: 27.2 µM (active) and 16.8 µM (active)
- Potency [6]: 13.6 µM (active) and 13.7 µM (active) and inactive
- Potency [7]: inactive
- Potency [8]: inactive
- Potency [9]: 38.8 µM (active) and 24.5 µM (active)
- Potency [10]: inactive
- Potency [12]: 28.3 µM (active) and 35.7 µM (active) and 39.1 µM (active)
- Potency [13]: 12.2 µM (active)
- activity change, positive = activation ([14]; at 42.5 µM (top of the series)): -35.9% (inactive)
- activity change, positive = activation ([14]; at 92.4 µM (top of the series)): -31.1% (inactive) and -48% (inactive)
- Potency [15]: inactive
- Potency [16]: 21.8 µM (active) and 21.9 µM (active)

Compound: CC(C)C(=O)OCC(C)(C)C(OC(=O)C(C)C)C(C)C (stereo not given)
- Potency [1]: inactive
- Potency [19]: inactive
- Potency [3]: inactive
- Potency [4]: inactive
- Potency [5]: inactive
- Potency [6]: inactive
- Potency [7]: inactive
- Potency [8]: inactive
- Potency [9]: inactive
- Potency [10]: inactive
- outcome [11]: inactive
- Potency [12]: inactive
- Potency [13]: inactive
- activity change, positive = activation ([14]; at 92.4 µM (top of the series)): 5% (inactive) and 0.884% (inactive)
- Potency [15]: inactive
- Potency [17]: inactive

Compound: CCC(C)(c1ccc(O)cc1)c1ccc(O)cc1
- Potency [1]: 68.5 µM (active)
- Potency [19]: inactive
- Potency [3]: inactive
- Potency [18]: inactive
- Potency [4]: 4.85 µM (active) and 3.06 µM (active)
- Potency [5]: inactive
- Potency [6]: 48.5 µM (active)
- Potency [7]: inactive
- Potency [8]: inactive
- Potency [9]: inactive
- outcome [11]: inactive
- Potency [12]: inactive
- Potency [13]: 54.5 µM (active)
- activity change, positive = activation ([14]; at 92.4 µM (top of the series)): -28.1% (inactive) and -37.5% (inactive)
- Potency [15]: inactive
- Potency [17]: inactive

Compound: Cc1cccc(N)c1N
- Potency [1]: inactive
- Potency [19]: inactive
- Potency [3]: inactive
- Potency [18]: inactive
- Potency [4]: 59.1 µM (active) and 54.5 µM (active)
- Potency [5]: inactive
- Potency [6]: inactive
- Potency [7]: inactive and 15.4 µM (active)
- Potency [8]: inactive
- Potency [9]: inactive
- Potency [10]: inactive
- outcome [11]: inactive
- Potency [12]: inactive
- Potency [13]: inactive
- activity change, positive = activation ([14]; at 92.4 µM (top of the series)): 5.31% (inactive) and 103% (active)
- Potency [15]: inactive
